Results as given in the supplement of paper PMC6555819.

Key:
Assay in all cases: PBM binding z-score (relative to random genomic background probes); higher = stronger binding; sequences stand for … in GC…GCGATTGACAGCGTAGAATGAAGG
[1] = tested on: FXR:RXRa (NR concentration 270 nM, RXRa partner concentration 90 nM)
Procedure, shortened: (§1)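 Binding buffer was PBS pH 7.4 with 2% milk, 0.02% Triton X-100, 1 mM DTT, 0.2 mg/mL BSA and 0.4 mg/ml salmon testes DNA. In it, ligand-free nuclear receptor dimers were incubated 1 h on custom Agilent 4×180K protein-binding microarrays carrying double-stranded probes. Antibodies against each partner (one per run) detected binding, and z-scores were calculated against random background probes after regression normalization of scanned fluorescence.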

[2] = tested on: LXRa:RXRa (NR concentration 270 nM, RXRa partner concentration 90 nM)
Procedure, shortened: as §1

[3] = tested on: LXRa homodimer (NR concentration 270 nM)
Procedure, shortened: as §1

[4] = tested on: LXRb:RXRa (NR concentration 270 nM, RXRa partner concentration 90 nM)
Procedure, shortened: as §1

[5] = tested on: LXRb homodimer (NR concentration 270 nM)
Procedure, shortened: as §1

[6] = tested on: PPARa:RXRa (NR concentration 270 nM, RXRa partner concentration 90 nM)
Procedure, shortened: as §1

[7] = tested on: PPARg:RXRa (NR concentration 180 nM, RXRa partner concentration 90 nM)
Procedure, shortened: as §1

[8] = tested on: PPARg:RXRa 270nM:90nM, anti-RXR (NR concentration 270 nM, RXRa partner concentration 90 nM)
Procedure, shortened: as §1

[9] = tested on: PPARg:RXRa 30nM:10nM, anti-RXR (NR concentration 30 nM, RXRa partner concentration 10 nM)
Procedure, shortened: as §1

[10] = tested on: PPARg:RXRa 90nM:30nM, anti-RXR (NR concentration 90 nM, RXRa partner concentration 30 nM)
Procedure, shortened: as §1

[11] = tested on: PPARg:RXRa DBDmut IVT, anti-RXR (DBD mutation: RXRa K156A/R161A, NR concentration 270 nM, RXRa partner concentration 90 nM)
Procedure, shortened: as §1

[12] = tested on: PPARg:RXRa IVT, anti-PPARg (NR concentration 270 nM, RXRa partner concentration 90 nM)
Procedure, shortened: as §1

[13] = tested on: PPARg DBDmut:RXRa IVT, anti-PPARg (DBD mutation: PPARg1 K132A/R137A, NR concentration 270 nM, RXRa partner concentration 90 nM)
Procedure, shortened: as §1

[14] = tested on: PPARg DBDmut IVT, anti-PPARg (DBD mutation: PPARg1 K132A/R137A, NR concentration 270 nM)
Procedure, shortened: as §1

[15] = tested on: PPARg homodimer (NR concentration 180 nM)
Procedure, shortened: as §1

[16] = tested on: PXR:RXRa (NR concentration 270 nM, RXRa partner concentration 90 nM)
Procedure, shortened: as §1

[17] = tested on: PXR homodimer (NR concentration 270 nM)
Procedure, shortened: as §1

[18] = tested on: RARa:RXR (NR concentration 270 nM, RXRa partner concentration 90 nM)
Procedure, shortened: as §1

[19] = tested on: RARa homodimer (NR concentration 270 nM)
Procedure, shortened: as §1

[20] = tested on: RARb:RXRa (NR concentration 270 nM, RXRa partner concentration 90 nM)
Procedure, shortened: as §1

Sequence	PBM binding z-score [1]	PBM binding z-score [2]	PBM binding z-score [3]	PBM binding z-score [4]	PBM binding z-score [5]	PBM binding z-score [6]	PBM binding z-score [7]	PBM binding z-score [8]	PBM binding z-score [9]	PBM binding z-score [10]	PBM binding z-score [11]	PBM binding z-score [12]	PBM binding z-score [13]	PBM binding z-score [14]	PBM binding z-score [15]	PBM binding z-score [16]	PBM binding z-score [17]	PBM binding z-score [18]	PBM binding z-score [19]	PBM binding z-score [20]
CAAACTCGGTCAAGAGGTCAAAGTCCGCTTCCCG	6.2	5.96	6.55	5.13	1.61	5.82	5.83	5.99	3.41	5.47	4.29	5.27	1.06	1.86	4.18	5.89	2.01	6.63	1.95	5.01
TTACCAACGTGAGCTGAGGTCGTTGATCCAACTC	0.516	0.0402	-0.0796	0.169	-0.442	0.553	-0.116	-0.131	0.0496	-0.0803	-0.844	-0.235	-0.101	-0.365	-0.384	1.52	0.291	0.951	-0.767	0.217
ACAGACAGGTGAGTGAAGGTACCTCAGCTGGACG	-0.587	-0.527	-0.687	-0.78	-0.777	-0.49	0.476	-0.227	-0.761	-0.682	0.368	0.143	-0.279	-0.459	-0.919	-0.854	-0.592	-0.657	-1.02	0.213
CCTACTGGGCCAAGTTCATTGATCAGTCAAAGCA	0.51	0.916	0.751	0.634	-0.712	1.83	1.24	2.02	0.309	1.6	3.93	3.54	0.0503	-0.432	1.19	2.85	3.64	0.935	0.262	1.88
ATATGTAGGTTACTTCCGGGTCATTCAGGCTATG	2.58	5.79	2	3.81	1.01	4.23	5.4	4.83	2.21	4.06	7.27	7	2.25	1.76	2.39	3.68	1.81	3.76	0.485	2.36
CTCGAAAGGTCGGTTGTGGTGAGTATACGGATAA	2.01	1.54	0.263	1.67	0.416	2.29	0.242	0.949	-0.0875	0.394	0.261	0.611	-0.0487	0.467	1.3	1.13	0.427	1.81	1.01	3.03
ATATGTAGGTTATCGGGTCATCCAGTTTGCGCAT	3.4	3.29	1.73	3.26	1.22	5.15	7.35	6.27	3.9	5.79	7.5	7.73	3.61	3.11	3.09	3.98	5.45	4.35	1.79	2.96
GCTGCTAGGTCAGGTTGGTCAGCTACCGGGTACG	1.12	0.526	-0.544	0.265	-0.337	1.4	0.0957	0.884	-0.631	0.221	2.57	2.37	-0.857	-0.886	0.811	0.288	-0.331	0.391	-0.864	3.32
TAGCCTAGGGCATTGGGCCAGTATAGTACGCATC	-0.339	-0.336	-0.318	-0.673	-0.892	-0.0901	0.887	0.225	-0.369	-0.368	0.771	1.87	-0.149	-0.898	-1.01	-0.62	-0.779	-0.444	-1.17	1.08
CATACAGGTTCAGCTAGGCCAGAGTAGGGACGGC	0.788	1.03	-0.0766	0.293	-0.03	1.21	0.629	0.338	-0.155	0.0738	-0.2	0.213	0.171	0.0145	0.268	0.759	0.121	0.691	-0.0156	1.44
GATACAGGGTCAAGGCCTGAGTACGCGTATTGAT	6.17	3.94	-0.32	3.35	-0.67	5.35	5.34	5.5	2.3	4.29	2.78	3.87	0.27	0.16	1.74	3.43	0.0722	3.99	0.47	4.4
CTCGAAAGGTCGGTTGAGGGGAGTATACGGATAA	2.57	1.35	-0.151	1.35	0.377	2.39	0.359	0.861	-0.0851	0.567	-0.0517	0.459	0.19	0.356	0.859	1.51	-0.0252	1.79	-0.0195	3.02
TCGAGTAGGTGAGGGGCATTCAGAATGGCGTCGA	0.283	-0.0871	-0.49	1.21	0.881	1.47	1.99	3.31	1.98	2.63	3.64	3.75	-0.208	0.0293	0.149	0.21	-0.342	-0.0572	-0.832	0.965
TCATATAGGTAAAGGTGAAATTCGAACGATATGA	0.843	1.08	-0.192	1.14	0.15	3.13	4.11	4.26	4.22	4.3	3.77	3.94	1.35	1.08	0.745	0.895	0.378	1.54	0.597	1.77
CGTCAACGTTCAAGGTAACGTAACAGAAAGCAGC	-0.152	-0.339	-0.374	-0.129	-0.566	-0.0131	0.721	-0.237	-0.128	-0.193	-0.333	0.375	-0.0516	-0.229	-0.442	-0.292	-0.379	-0.0345	-0.412	0.89
CGTAGCAGGCCAGGGTCACTCAAGCATTTCGCTT	2.18	1.78	-0.329	2.14	-1.14	2.89	0.663	1.49	-0.228	0.716	0.638	1.11	-0.725	-1.16	0.494	2.28	-0.189	2.69	-0.182	2.66
TCATATAGGTAAAAGGTGAAAGTTGGTGTGGTAA	2.15	2.33	0.407	2.44	0.326	5.33	9.26	8.44	8.7	8.75	5.28	5.23	1.91	1.67	2.39	2.16	0.944	3.3	2.02	2.09
CGTAAAAGTTCAAGGTAACGTAACAGAAAGCAGC	5.78	5.24	2.41	3.04	1.2	4.35	2.48	3.11	1.09	1.91	0.129	1.62	1.87	1.28	2.19	3.49	1.82	2.92	1.29	4.99
GCAGAAAGGTGAAACGCAGGTAACTCAGGGTGGC	1.58	1.62	-0.633	0.912	-1.18	3.5	1.57	2.32	-0.0918	1.39	3.02	2.42	-0.00989	-0.405	0.213	0.633	-0.804	1.9	-0.501	2.88
CCTTACGGGTCACGAGCTTATAGCACGACGAGCG	6.56	4.18	-0.258	3.49	-0.00639	5.9	6.33	6.04	2.64	4.89	3.78	4.75	2.37	2.07	3.27	3.85	-0.361	5.25	0.902	4.42
CGTCCAAGGTCAATGCTAGGTCATTGAAAGCATT	7.16	6.36	5.55	4.79	1.21	5.28	4.04	4.94	1.89	3.66	3.36	3.99	1.51	0.205	6.45	5.79	3.15	6.69	1.7	5.19
CAAACTAGGACACAGAGGTCAAAGTCCGTGCGTA	5.53	5.78	6.08	5.13	1.79	5.73	6.63	5.99	3.64	5.73	6.49	6.69	3.32	2.78	5.68	6.16	7.13	6.38	1.48	4.28
ATCGAAAGGTCGTCAGGTGAGTATACAGAAAGGC	5.1	3.98	0.518	3.25	0.804	4.7	3.63	3.86	1.5	2.93	0.0444	2.18	2.81	1.05	2.13	3.04	0.936	3.91	0.966	3.84
TCATAGAGGTAATACAGGTGAAAGTCGGCATCTA	0.717	1.43	-0.283	0.754	-0.377	1.85	0.997	1.86	3.1	2.46	2.41	1.82	0.716	0.411	0.49	0.522	-0.0711	1.04	0.214	0.478
ACTTACGAGTCAACGAGGTTATAGCACGCGTATA	0.899	1.12	0.413	1.26	0.307	1.73	0.967	0.553	0.564	0.254	-0.235	0.267	1.03	0.64	0.175	1.51	0.513	1.68	-0.00172	0.738
CATACAGGGTCAGCTAGGACAGAGTAGGGACGGC	4.48	2.8	-0.0468	2.29	0.178	4.13	3.16	2.87	0.481	1.76	1.2	2.23	0.778	0.0196	0.881	2.07	0.128	3	0.439	4.04
CCTAGCATGCCAGGGTCACTCAAGCATTTCGCTT	2.11	1.85	-0.459	2.23	-0.94	3.15	0.542	1.23	-0.373	0.276	-0.246	0.391	-0.691	-1.32	0.817	2.61	-0.116	3.17	-0.337	2.35
GCTGCTAGGTCAACTGATGGGCAGCTAAAGCTCG	3.7	2.69	-0.419	1.48	-0.413	3.25	2.39	3.09	0.29	1.62	4.79	4	-0.683	-0.478	0.434	1.1	-0.949	1.93	-0.663	4.1
TCATATAGGTAAAGGTGAAAGACGAACGATATGA	1.12	1.17	-0.192	1.28	0.0599	3.09	4.19	4.4	4.5	4.66	3.92	4.19	2	1.64	1.19	0.767	-0.0893	1.22	0.159	1.85
